Experimental data taken from PubChem BioAssay (Tox21).
Where “and” joins values, the source holds several entries; their conditions need not be identical. Equal entries are not always repeated. More than one record can exist for a structure, and the calls need not agree. Calls of active or inactive are those of the source. A call without a number means that no potency is given here. Unless noted, calls come from the whole dose curve; as a rule, active = well fitted curve in the direction sought with a large enough effect in the repeat runs; inconclusive = weak or mixed curves; inactive = no such curve, though single readings can be large; an effect the other way counts as inactive or inconclusive.

Legend:
[1] = qHTS assay to identify small molecule antagonists of the thyroid receptor (TR) signaling pathway - cell viability counter screen (AID 743064); note: nearly all actives have a fitted effect of over 50% in size; note: potency is the fitted concentration of half-maximal effect
Method in brief: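 In-well cytotoxicity read by CellTiter-Fluor (30 min, 37 C) following 23.5 h exposure of GH3 cells bearing a TRE-luciferase sensor. Compounds were added alongside 1 nM (final) T3 to drive TR transactivation.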

[2] = tested on: thyroid hormone receptor (rat, GH3 cells); experiment: qHTS assay to identify small molecule agonists of the thyroid receptor (TR) signaling pathway (AID 743066; calls by dose curve; note: potency is the fitted concentration of half-maximal effect)
[3] = qHTS assay to identify small molecule antagonists of the estrogen receptor alpha (ER-alpha) signaling pathway - cell viability counter screen (AID 743074; calls by dose curve; note: nearly all actives have a fitted effect of over 45% in size)
[4] = qHTS assay to identify small molecule antagonists of the estrogen receptor alpha (ER-alpha) signaling pathway using the BG1 cell line - cell viability counter screen (AID 743081);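 note: compound given together with 17beta-estradiol as the ER stimulus; nearly all actives have a fitted effect of over 45% in size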
Aromatase (Homo sapiens) = Aromatase (Homo sapiens) (UniProt P11511); experiment: qHTS assay to identify aromatase inhibitors (AID 743083); note: nearly all actives have a fitted effect of over 55% in size
[5] = qHTS assay to identify aromatase inhibitors - cell viability counter screen (AID 743084);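 note: cells stimulated with testosterone during compound exposure; nearly all actives have a fitted effect of over 55% in size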
[6] = qHTS assay to identify small molecule that activate the aryl hydrocarbon receptor (AhR) signaling pathway - cell viability counter screen (AID 743086);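 note: HepG2 liver cells carrying the AhR DRE luciferase reporter; nearly all actives have a fitted effect of over 45% in size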
Method in brief: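 Cytotoxicity counter screen: CellTiter-Fluor signal (30 min, 37 C) in 4000 HepG2 cells/well carrying the DRE-luciferase reporter, following 24 h compound exposure at 37 C.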

[7] = target: Peroxisome proliferator-activated receptor gamma (Homo sapiens) (UniProt P37231); experiment: qHTS assay to identify small molecule agonists of the peroxisome proliferator-activated receptor gamma (PPARg) signaling pathway (AID 743094; active = well fitted activation curve with a large enough effect in the signal ratio in the repeat runs, not every such curve was filed as active; inconclusive = weak or mixed curves, or effect the other way; inactive = no such curve, though single readings can be large or run the other way; the % refers to the signal ratio)
Method in brief: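 Cells from the PPARg UAS-bla HEK293H line are plated and incubated 5 h at 37C. Compounds in DMSO are pinned in and left 17 h at 37C. LiveBLAzer B/G substrate is then added for 1 h at room temperature before fluorescence is measured.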

[8] = target: Peroxisome proliferator-activated receptor gamma (Homo sapiens) (UniProt P37231); experiment: qHTS assay to identify small molecule antagonists of the peroxisome proliferator-activated receptor gamma (PPARg) signaling pathway (AID 743191; calls by dose curve; note: nearly all actives have a fitted effect of over 30% in size)
Method in brief: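 Beta-lactamase reporter under UAS control in HEK293H PPARg-bla cells; compound treatment 17 h at 37C. Read-out: fluorescence intensity after 1 h room-temperature incubation with LiveBLAzer B/G FRET substrate.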

[9] = qHTS assay for small molecule agonists of the antioxidant response element (ARE) signaling pathway (AID 743202; active = well fitted activation curve with a large enough effect in the signal ratio in the repeat runs, not every such curve was filed as active; inconclusive = weak or mixed curves, or effect the other way; inactive = no such curve, though single readings can be large or run the other way; the % refers to the signal ratio)
Method in brief: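 Beta-lactamase reporter activity, read as fluorescence intensity, reflects ARE/Nrf2 pathway induction in HepG2 cells after 16 h compound exposure at 37 C; substrate loading was 2 h at room temperature.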

[10] = qHTS assay for small molecule agonists of the antioxidant response element (ARE) signaling pathway - cell viability counter screen (AID 743203; calls by dose curve; note: nearly all actives have a fitted effect of over 55% in size)
Method in brief: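 Cytotoxicity was tested in parallel with the ARE reporter screen. ARE-bla HepG2 cells were exposed to compounds for 16 hrs, and viability was taken from CellTiter-Glo luminescence.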

[11] = qHTS assay for small molecule activators of the heat shock response signaling pathway - cell viability counter screen (AID 743209); note: nearly all actives have a fitted effect of over 50% in size
Method in brief: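 Cytotoxicity counter screen run in parallel with the HSE beta-lactamase reporter, using the same wells. HeLa HSE-bla cells received compound for 5 h at 37 C; ATP-based CellTiter-Glo luminescence was measured after 30 min at room temperature.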

[12] = qHTS assay to identify small molecule antagonists of the thyroid receptor (TR) signaling pathway (AID 743065); note: nearly all actives have a fitted effect of over 55% in size
Method in brief: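 Antagonism measured as loss of luciferase signal in GH3 cells stably carrying a TRE-luciferase reporter, co-treated with compound and T3 (1 nM final) for 23.5 h at 37 C. Viability was read in the same well by CellTiter-Fluor.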

[13] = target: Estrogen receptor (Homo sapiens) (UniProt P03372); experiment: qHTS assay to identify small molecule antagonists of the estrogen receptor alpha (ER-alpha) signaling pathway (AID 743069; active = well fitted curve in the direction sought with a large enough effect in the signal ratio in the repeat runs, not every such curve was filed as active; inconclusive = weak or mixed curves, or effect the other way; inactive = no such curve, though single readings can be large or run the other way; the % refers to the signal ratio)
Method in brief: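 Fluorescence intensity from a beta-lactamase FRET substrate served as the read-out. Cells: HEK293 with stably integrated ER-alpha-UAS-bla reporter. Agonist 17beta-estradiol was co-added with compounds; incubation 18 hr at 37C, substrate 2 hr at room temperature.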

[14] = target: Estrogen receptor (Homo sapiens) (UniProt P03372); experiment: qHTS assay to identify small molecule agonists of the estrogen receptor alpha (ER-alpha) signaling pathway (AID 743075; calls by dose curve; note: potency is the fitted concentration of half-maximal effect)
[15] = target: Estrogen receptor (Homo sapiens) (UniProt P03372); experiment: qHTS assay to identify small molecule agonists of the estrogen receptor alpha (ER-alpha) signaling pathway using the BG1 cell line (AID 743079); conditions: BG1Luc4E2 cells, ERE-luciferase agonist, 22 h; activation: at 70.3 µM (top of the series) unless noted; note: nearly all actives have a fitted effect of over 20% in size; note: potency is the fitted concentration of half-maximal effect
[16] = qHTS assay to identify small molecule antagonists of the estrogen receptor alpha (ER-alpha) signaling pathway using the BG1 cell line (AID 743080; calls by dose curve;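 note: BG1 cells stimulated with 17beta-estradiol alongside compound; nearly all actives have a fitted effect of over 25% in size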)
Method in brief: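 Luminescence from a 4×ERE-luciferase reporter in BG1-Luc-4E2 cells served as read-out. Cells, pre-cultured 5 days in stripped-serum phenol-red-free medium, were exposed to compound with 17beta-estradiol co-stimulation for 21.5 h at 37 C.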

[17] = target: Aryl hydrocarbon receptor (Homo sapiens) (UniProt P35869); experiment: qHTS assay to identify small molecule that activate the aryl hydrocarbon receptor (AhR) signaling pathway (AID 743085); note: nearly all actives have a fitted effect of over 15% in size; note: potency is the fitted concentration of half-maximal effect;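 for activation: HG2L7.5c1 human HepG2 liver cells with stably integrated DRE-driven firefly reporter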
Method in brief: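 Luminescence (ONE-Glo) from a dioxin-responsive-element luciferase reporter in HG2L7.5c1 HepG2 cells after 24 hr compound exposure at 37C; viability measured by CellTiter-Fluor fluorescence beforehand.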

[18] = qHTS assay to identify small molecule antagonists of the peroxisome proliferator-activated receptor gamma (PPARg) signaling pathway - cell viability counter screen (AID 743194); conditions: Potency: co-treated with 50 nM rosiglitazone unless noted; note: nearly all actives have a fitted effect of over 55% in size
Method in brief: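 Viability was measured as CellTiter-Glo luminescence in GeneBLAzer PPARg UAS-bla HEK293H cells. These cells had been exposed 17 h at 37 C to compounds together with rosiglitazone at 50 nM final, with the beta-lactamase readout taken in the same wells.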

[19] = qHTS assay for small molecule activators of the heat shock response signaling pathway (AID 743210; active = well fitted activation curve with a large enough effect in the signal ratio in the repeat runs, with a control signal flat, not every such curve was filed as active; inconclusive = weak or mixed curves; the % refers to the signal ratio;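 note: HeLa cells with beta-lactamase reporter driven by heat shock elements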)
Method in brief: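 Fluorescence from a cleaved B/G FRET substrate (2.5 h, room temp) reports HSE-driven beta-lactamase in HeLa cells treated 5 h at 37 C with DMSO-dissolved compounds.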

Aromatase (Homo sapiens), sequence (P11511 whole entry, looked up): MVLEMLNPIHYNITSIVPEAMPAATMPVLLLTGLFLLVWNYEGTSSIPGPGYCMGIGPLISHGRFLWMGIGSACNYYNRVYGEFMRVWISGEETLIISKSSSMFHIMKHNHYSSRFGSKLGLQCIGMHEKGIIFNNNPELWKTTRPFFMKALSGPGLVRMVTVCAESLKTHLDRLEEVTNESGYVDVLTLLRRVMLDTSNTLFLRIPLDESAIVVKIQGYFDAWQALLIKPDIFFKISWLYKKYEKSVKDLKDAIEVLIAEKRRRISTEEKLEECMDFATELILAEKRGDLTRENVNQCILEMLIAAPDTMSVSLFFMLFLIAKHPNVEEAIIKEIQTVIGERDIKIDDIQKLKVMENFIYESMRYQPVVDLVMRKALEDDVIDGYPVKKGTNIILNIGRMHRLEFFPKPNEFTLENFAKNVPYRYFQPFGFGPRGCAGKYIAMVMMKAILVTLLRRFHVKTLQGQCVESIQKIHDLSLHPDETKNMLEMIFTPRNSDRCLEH
Peroxisome proliferator-activated receptor gamma (Homo sapiens), sequence (P37231 whole entry, looked up): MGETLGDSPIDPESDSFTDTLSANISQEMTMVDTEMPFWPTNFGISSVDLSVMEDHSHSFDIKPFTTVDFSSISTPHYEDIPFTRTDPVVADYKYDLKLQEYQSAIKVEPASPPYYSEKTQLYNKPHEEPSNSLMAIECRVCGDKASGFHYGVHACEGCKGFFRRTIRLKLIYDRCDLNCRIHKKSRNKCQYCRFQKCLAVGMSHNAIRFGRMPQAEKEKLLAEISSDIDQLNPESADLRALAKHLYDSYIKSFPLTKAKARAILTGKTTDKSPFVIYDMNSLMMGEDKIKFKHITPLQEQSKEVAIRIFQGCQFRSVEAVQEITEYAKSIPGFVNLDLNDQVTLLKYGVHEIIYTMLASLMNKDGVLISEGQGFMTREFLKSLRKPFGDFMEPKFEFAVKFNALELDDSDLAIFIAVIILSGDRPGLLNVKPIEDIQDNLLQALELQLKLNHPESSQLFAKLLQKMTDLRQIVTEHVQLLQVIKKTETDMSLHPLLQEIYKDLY
Estrogen receptor (Homo sapiens), sequence (P03372 whole entry, looked up): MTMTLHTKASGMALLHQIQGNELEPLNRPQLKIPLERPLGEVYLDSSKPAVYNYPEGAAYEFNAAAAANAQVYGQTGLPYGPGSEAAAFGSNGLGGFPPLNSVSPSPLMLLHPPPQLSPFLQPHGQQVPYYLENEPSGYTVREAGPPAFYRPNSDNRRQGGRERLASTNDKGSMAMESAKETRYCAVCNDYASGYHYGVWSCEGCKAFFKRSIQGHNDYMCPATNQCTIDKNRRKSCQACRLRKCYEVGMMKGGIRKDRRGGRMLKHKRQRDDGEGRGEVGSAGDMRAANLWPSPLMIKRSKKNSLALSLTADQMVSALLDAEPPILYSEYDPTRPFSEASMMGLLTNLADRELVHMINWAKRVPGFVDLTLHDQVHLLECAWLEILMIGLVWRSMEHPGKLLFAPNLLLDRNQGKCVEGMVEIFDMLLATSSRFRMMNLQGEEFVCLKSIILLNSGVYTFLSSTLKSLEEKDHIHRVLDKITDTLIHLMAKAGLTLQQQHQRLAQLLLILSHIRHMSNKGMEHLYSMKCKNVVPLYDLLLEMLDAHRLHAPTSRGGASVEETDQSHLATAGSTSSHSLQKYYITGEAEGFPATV
Aryl hydrocarbon receptor (Homo sapiens), sequence (P35869 whole entry, looked up): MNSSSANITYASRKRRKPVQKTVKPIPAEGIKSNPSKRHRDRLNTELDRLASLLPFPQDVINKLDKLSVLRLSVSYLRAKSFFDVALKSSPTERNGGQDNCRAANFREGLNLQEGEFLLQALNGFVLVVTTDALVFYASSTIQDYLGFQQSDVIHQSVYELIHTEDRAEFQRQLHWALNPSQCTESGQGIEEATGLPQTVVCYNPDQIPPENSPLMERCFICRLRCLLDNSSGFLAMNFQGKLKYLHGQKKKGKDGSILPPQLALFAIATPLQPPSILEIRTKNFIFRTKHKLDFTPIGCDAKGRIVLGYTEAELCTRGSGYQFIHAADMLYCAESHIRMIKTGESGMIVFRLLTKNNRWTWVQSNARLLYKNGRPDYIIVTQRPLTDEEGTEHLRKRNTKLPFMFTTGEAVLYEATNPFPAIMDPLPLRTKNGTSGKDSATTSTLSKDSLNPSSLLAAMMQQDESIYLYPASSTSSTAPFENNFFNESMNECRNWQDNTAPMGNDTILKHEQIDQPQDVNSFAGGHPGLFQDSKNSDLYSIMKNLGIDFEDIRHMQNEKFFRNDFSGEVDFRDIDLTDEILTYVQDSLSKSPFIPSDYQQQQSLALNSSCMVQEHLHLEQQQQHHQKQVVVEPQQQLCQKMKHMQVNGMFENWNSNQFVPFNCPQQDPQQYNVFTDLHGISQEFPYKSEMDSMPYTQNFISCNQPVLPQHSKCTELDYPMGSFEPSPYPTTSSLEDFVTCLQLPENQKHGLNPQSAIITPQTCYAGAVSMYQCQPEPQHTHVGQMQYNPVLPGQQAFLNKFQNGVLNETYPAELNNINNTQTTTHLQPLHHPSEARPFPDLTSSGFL

For `O=C1O[C@H]([C@H](O)CO)C(O)=C1O`, the Potency [1] was “inactive”, the Potency [2] was “inactive” and the Potency [3] was “inactive”. For the same molecule, the Potency [4] was “inactive”, the Potency (Aromatase (Homo sapiens)) was “inactive” and the Potency [5] was “inactive”. For the same molecule, the Potency [6] was “inactive”, the Potency [7] was “inactive” and the Potency [8] was “inactive”. For the same molecule, the Potency [9] was “inactive”, the Potency [10] was “inactive” and the Potency [11] was “inactive”.
With `CC(O)CNCC(C)O` (configuration not stated) the Potency [12] was “inactive”, the Potency [2] was “inactive” and the Potency [13] was “inactive”. For the same molecule, the Potency [3] was “inactive”, the Potency [14] was “inactive” and the Potency [15] was “inactive”. For the same molecule, the Potency [16] was “inactive”, the Potency [4] was “inactive” and the Potency (Aromatase (Homo sapiens)) was “inactive”. For the same molecule, the Potency [5] was “inactive”, the Potency [17] was “inactive” and the Potency [6] was “inactive”. The Potency [7] was “inactive”, the Potency [8] was “inactive” and the Potency [18] was “inactive”. The Potency [10] was “inactive”, the Potency [11] was “inactive” and the Potency [19] was “inactive”.
In the case of `Cc1cccc(C)c1[N+](=O)[O-]`, the Potency [1] was “inactive”, the Potency [2] was “inactive and 61.1 µM (active)” and the Potency [3] was “inactive”. For the same molecule, the Potency [4] was “inactive”, the Potency (Aromatase (Homo sapiens)) was “inactive” and the Potency [5] was “inactive”. The Potency [6] was “inactive”, the Potency [7] was “inactive” and the Potency [8] was “inactive”. For the same molecule, the Potency [18] was “inactive”, the Potency [9] was “inactive” and the Potency [11] was “inactive”. For the same molecule, the Potency [19] was “inactive”.
For `CO[Si](CCCNCCN)(OC)OC`, the Potency [1] was “inactive”, the Potency [2] was “inactive” and the Potency [3] was “inactive”. For the same molecule, the Potency [4] was “inactive”, the Potency (Aromatase (Homo sapiens)) was “inactive” and the Potency [5] was “inactive”. For the same molecule, the Potency [6] was “inactive”, the Potency [7] was “inactive” and the Potency [8] was “inactive”. The Potency [18] was “inactive”, the Potency [9] was “inactive” and the Potency [11] was “inactive”. The Potency [19] was “inactive”.
For `Oc1ccc(Cc2ccccc2O)cc1`, the Potency [1] was “inactive”, the Potency [2] was “inactive” and the Potency [3] was “inactive”. The Potency [14] was 11.1 µM [inconclusive] (active) and 24.5 µM [inconclusive] (active), the Potency [15] was 9.81 µM (active) and 6.11 µM (active) and the Potency [16] was “inactive”. The Potency [4] was “inactive”, the Potency (Aromatase (Homo sapiens)) was “inactive” and the Potency [5] was “inactive”. The Potency [17] was “inactive”, the Potency [6] was “inactive” and the Potency [7] was “inactive”. The Potency [8] was “inactive”, the Potency [11] was “inactive” and the Potency [19] was “inactive”.
In the case of `CC(C)(CO)CO`, the Potency [1] was “inactive”, the Potency [2] was “inactive” and the Potency [13] was “inactive”. For the same molecule, the Potency [3] was “inactive”, the Potency [14] was “inactive and 43.7 µM [activator] (active)” and the Potency [15] was “inactive”. For the same molecule, the Potency [16] was “inactive”, the Potency [4] was “inactive” and the Potency (Aromatase (Homo sapiens)) was “inactive”. For the same molecule, the Potency [5] was “inactive”, the Potency [6] was “inactive” and the Potency [18] was “inactive”. For the same molecule, the Potency [9] was “inactive”, the Potency [10] was “inactive” and the Potency [11] was “inactive”. For the same molecule, the Potency [19] was “inactive”.
In the case of `CN1Cc2c(N)cccc2C(c2ccccc2)C1` (configuration not stated), the Potency [1] was “inactive”, the Potency [2] was “inactive” and the Potency [3] was “inactive”. For the same molecule, the Potency [4] was “inactive”, the Potency [17] was “inactive” and the Potency [6] was “inactive”. The Potency [18] was “inactive”, the Potency [9] was “inactive” and the Potency [10] was “inactive”. For the same molecule, the Potency [11] was “inactive” and the Potency [19] was “inactive”.
In the case of `CC(=O)OC[C@H]1O[C@@](COC(C)=O)(O[C@H]2O[C@H](COC(C)=O)[C@@H](OC(C)=O)[C@H](OC(C)=O)[C@H]2OC(C)=O)[C@@H](OC(C)=O)[C@@H]1OC(C)=O`, the Potency [1] was “inactive”, the Potency [2] was “inactive” and the Potency [3] was “inactive”. For the same molecule, the Potency [4] was “inactive”, the Potency (Aromatase (Homo sapiens)) was “inactive” and the Potency [5] was “inactive”. The Potency [6] was “inactive”, the Potency [18] was “inactive” and the Potency [9] was “inactive”. The Potency [10] was “inactive”, the Potency [11] was “inactive” and the Potency [19] was “inactive”.
For `O=c1c(O)c(-c2ccc(O)c(O)c2)oc2cc(O)cc(O)c12`, the Potency [1] was “inactive and 30.9 µM (active)”, the Potency [2] was “inactive” and the Potency [3] was “inactive”. For the same molecule, the Potency [14] was 24.6 µM [inconclusive] (active) [middle of 4 runs], the Potency [15] was 29.8 µM (active) and 68.7 µM (active) and the activation [15] was 18.1% [at 95 µM] (active). For the same molecule, the Potency [16] was “inactive”, the Potency [4] was “inactive” and the Potency (Aromatase (Homo sapiens)) was “inactive”. The Potency [5] was “inactive”, the Potency [17] was 61.2 µM (active) and 54.9 µM (active) and 61.1 µM (active) and the Potency [6] was “inactive”. The Potency [7] was “inactive”, the Potency [8] was “inactive” and the Potency [9] was “inactive”. For the same molecule, the Potency [10] was “inactive” and the Potency [11] was “inactive”.
